# From the supplement of paper PMC6555819
# Legend:
# Assay in all cases: PBM binding z-score (relative to random genomic background probes); higher = stronger binding; sequences stand for … in GC…GCGATTGACAGCGTAGAATGAAGG
# [1] = test system: FXR:RXRa (NR concentration 270 nM, RXRa partner concentration 90 nM)
# Outline: (§1)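 Custom Agilent 4×180K protein-binding microarrays carried double-stranded probes. Their 34-nt variable regions held direct-repeat seeds, single-nucleotide variants, half-site ablations and random human genomic background sequences. Arrays were incubated 1 h with ligand-free nuclear receptor dimers in PBS pH 7.4, 2% milk, 0.02% Triton X-100, 1 mM DTT, 0.2 mg/mL BSA and 0.4 mg/ml salmon testes DNA. Antibodies against each partner (one per run) detected binding, and scanned fluorescence was regression-normalized. Binding z-scores use random background probes as reference.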
# [2] = test system: LXRa:RXRa (NR concentration 270 nM, RXRa partner concentration 90 nM)
# Outline: as §1
# [3] = test system: LXRa homodimer (NR concentration 270 nM)
# Outline: as §1
# [4] = test system: LXRb:RXRa (NR concentration 270 nM, RXRa partner concentration 90 nM)
# Outline: as §1
# [5] = test system: LXRb homodimer (NR concentration 270 nM)
# Outline: as §1
# [6] = test system: PPARa:RXRa (NR concentration 270 nM, RXRa partner concentration 90 nM)
# Outline: as §1
# [7] = test system: PPARg:RXRa (NR concentration 180 nM, RXRa partner concentration 90 nM)
# Outline: as §1
# [8] = test system: PPARg:RXRa 270nM:90nM, anti-RXR (NR concentration 270 nM, RXRa partner concentration 90 nM)
# Outline: as §1
# [9] = test system: PPARg:RXRa 30nM:10nM, anti-RXR (NR concentration 30 nM, RXRa partner concentration 10 nM)
# Outline: as §1
# [10] = test system: PPARg:RXRa 90nM:30nM, anti-RXR (NR concentration 90 nM, RXRa partner concentration 30 nM)
# Outline: as §1
# [11] = test system: PPARg:RXRa DBDmut IVT, anti-RXR (DBD mutation: RXRa K156A/R161A, NR concentration 270 nM, RXRa partner concentration 90 nM)
# Outline: as §1
# [12] = test system: PPARg:RXRa IVT, anti-PPARg (NR concentration 270 nM, RXRa partner concentration 90 nM)
# Outline: as §1
# [13] = test system: PPARg DBDmut:RXRa IVT, anti-PPARg (DBD mutation: PPARg1 K132A/R137A, NR concentration 270 nM, RXRa partner concentration 90 nM)
# Outline: as §1
# [14] = test system: PPARg DBDmut IVT, anti-PPARg (DBD mutation: PPARg1 K132A/R137A, NR concentration 270 nM)
# Outline: as §1
# [15] = test system: PPARg homodimer (NR concentration 180 nM)
# Outline: as §1
# [16] = test system: PXR:RXRa (NR concentration 270 nM, RXRa partner concentration 90 nM)
# Outline: as §1
# [17] = test system: PXR homodimer (NR concentration 270 nM)
# Outline: as §1
# [18] = test system: RARa:RXR (NR concentration 270 nM, RXRa partner concentration 90 nM)
# Outline: as §1
# [19] = test system: RARa homodimer (NR concentration 270 nM)
# Outline: as §1
# [20] = test system: RARb:RXRa (NR concentration 270 nM, RXRa partner concentration 90 nM)
# Outline: as §1
Sequence,PBM binding z-score [1],PBM binding z-score [2],PBM binding z-score [3],PBM binding z-score [4],PBM binding z-score [5],PBM binding z-score [6],PBM binding z-score [7],PBM binding z-score [8],PBM binding z-score [9],PBM binding z-score [10],PBM binding z-score [11],PBM binding z-score [12],PBM binding z-score [13],PBM binding z-score [14],PBM binding z-score [15],PBM binding z-score [16],PBM binding z-score [17],PBM binding z-score [18],PBM binding z-score [19],PBM binding z-score [20]
CGACCTAGGTCATTGACAGGACAGTGAATAGTAA,5.8,4.01,0.717,2.75,0.226,4.18,3.67,3.24,0.782,2.01,3.78,3.8,0.789,0.214,2.3,1.99,-0.114,3.08,0.169,3.9
CCGAGTAGGTTAGGGGGCATTCAGGCAACGGTGA,1.36,1.91,0.834,4.42,6.02,4.43,6.67,7.33,5.18,7.46,2.55,4.72,4.62,4.7,2.25,2.19,1.47,2.41,0.807,2.11
CGTCCAAAGTCAGAGAGGTCAGTGAATGCCGAGT,1.93,2.04,1.25,1.98,0.362,2.51,0.249,0.942,-0.0025,0.475,0.254,0.644,-0.212,-0.647,1.79,3.05,1.35,2.85,0.862,3.27
GCTAGCAGGCTATTTGGGTCACTCAATGACGGGC,0.127,0.137,-0.259,0.255,-0.646,2.16,1.11,1.36,-0.338,0.706,3.1,3.87,-0.208,-0.897,0.28,0.435,-0.454,1.01,-0.508,1.27
ACTAGCAGGCCATGTTTGGGTCACTCAAACAAAG,0.27,-0.058,-0.283,0.735,-0.846,1.31,0.145,0.304,-0.51,-0.31,0.691,1.13,-0.241,-1.08,0.0761,0.404,-0.559,1.37,-0.914,1.72
CCTTACGGGTCACTGAAAGGTTATAGCATTTGGA,5.83,4.87,0.976,4.17,0.221,5.59,5.13,5.03,2.12,3.38,2.95,4.1,1,1.09,3.7,5.03,0.223,6.33,0.617,4.51
AATACAGGGTCAGCGTAGGCCAGAGTACGCACAG,5.67,4.35,0.74,2.92,0.652,4.74,4.5,3.96,0.97,2.52,1.94,3.32,1.54,1.65,1.81,3.51,0.39,3.85,0.496,4.15
TCTAGCAGGCCAGAGTGTCACTCAAGAGGTACGG,-0.276,-0.311,-1.03,-0.712,-1.41,0.336,0.89,1.81,1.93,1.97,0.735,0.187,-0.515,-1.96,-0.804,-0.229,-0.833,0.142,-1.77,0.361
CGAACGAGGGCATGAGTTCATAGCAAATGCCGAT,2.26,2.23,1,1.51,-0.903,3.24,2.37,2.91,0.55,2.23,3.09,2.4,-0.0442,-0.857,0.292,4.74,7.66,2.71,-0.81,3.01
ATCTCTAGGTAACGATAGTTCAGTGAATGCAAAT,0.157,4.89,0.491,1.33,0.408,0.791,0.696,0.807,0.214,0.514,3.41,3.08,1.42,1.62,0.431,0.926,0.85,0.162,0.352,0.902
CCTACTGGGCCATCAGGTCTTTGATATCAACGTT,-0.207,-0.321,-0.21,-0.159,-0.568,0.508,0.773,1.66,0.0943,1.01,4.27,4.11,-0.465,-0.285,0.396,-0.399,-0.181,-0.151,-0.266,0.423
CGAACTAGGTCATCCAGGACAGTGATTACATTGA,4.19,2.8,0.631,2.2,-0.108,4.62,7.63,6.33,3.95,5.79,8.17,8.1,1.9,1.24,1.15,1.95,1.25,2.17,0.703,3.98
